PKA-R2B act: PKA-R2B complex activation | P22694+P31323 | PKA-R2B holoenzyme dissociation, Cy5-IP20 fluorescence polarization; R2B truncated from residue 108, S112A mutant; 0% DMSO only, 100% 113 µM cGMP | activation, % at 11.4 µM | 340,000 compounds, 0.079% hits;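 active = activation above a cutoff set at the mean over all compounds plus 3 SD, cut at about 18% in these data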;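 note: higher means more holoenzyme dissociation and a rise in polarization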
Target sequence (P31323 whole entry, looked up, other chains not shown, the tested form may be a part): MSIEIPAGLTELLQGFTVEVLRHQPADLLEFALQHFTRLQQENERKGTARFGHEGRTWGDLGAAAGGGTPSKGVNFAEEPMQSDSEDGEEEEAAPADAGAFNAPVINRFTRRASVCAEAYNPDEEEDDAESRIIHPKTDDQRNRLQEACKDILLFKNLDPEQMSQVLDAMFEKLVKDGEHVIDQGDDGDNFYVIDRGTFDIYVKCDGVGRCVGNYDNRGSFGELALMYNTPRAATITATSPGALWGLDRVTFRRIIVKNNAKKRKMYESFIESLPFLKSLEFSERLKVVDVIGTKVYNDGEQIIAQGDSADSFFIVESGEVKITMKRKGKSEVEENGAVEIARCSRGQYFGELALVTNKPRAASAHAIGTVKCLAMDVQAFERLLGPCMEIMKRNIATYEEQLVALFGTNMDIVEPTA
PKA-R1A activ: activators of PKA-R1A complex; AID 504707; P00514+P68181; PKA-R1A dissociation, Cy5-IP20 fluorescence polarization; scaled: DMSO 0%, 113 µM cGMP 100%; activation, % at 11.4 µM; 340,000 compounds, 0.083% hits;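 active = percent activation above the mean of all tested compounds plus 3 SD, cut at about 19% in these data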;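 note: higher means more PKAc released from R1A so a rise in polarization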
NR1D1 modulator: modulators of human Rev-erb alpha DNA binding; activity, % at 10 µM; P20393; Rev-erbα–FITC-DNA binding, fluorescence polarization, 90 min; 370,000 compounds, 0.79% hits;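 active = activity above about 14%, limit read from the data; passing the limit was not always enough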;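 note: 0% = DMSO wells with 35 nM protein and 100% = DMSO wells with 750 nM protein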
PG9 Ab binder: small molecules binding HIV-1 gp120 antibody PG9. TR-FRET gp120-PG9 antibody binding. inhibition, % at 6.7 µM. 360,000 compounds, 0.43% hits; in the data active = inhibition above about 8.5%
PG9 bind confirm: PG9 antibody binding, confirmed | shares compounds with PG9 Ab binder | TR-FRET PG9 antibody binding, biochemical | inhibition, % at 6.7 µM | 1,500 compounds, 90% hits; in the data active = inhibition above about 9%
PGV04 Ab binding: PGV04 control antibody binding, counter-screen; TR-FRET PGV04 antibody-gp120 binding, biochemical; shares compounds with PG9 Ab binder; inhibition, % at 6.7 µM; 1,500 compounds, 95% hits; in the data active = inhibition above about 9.5%
NR1D1 mod conf: Rev-erb alpha (human) modulation, hit confirmation; shares compounds with NR1D1 modulator; Rev-erb alpha FITC-DNA binding, fluorescence polarization, 90 min; activation, % at 25 µM; 3,000 compounds, 61% hits; AID 1259319;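 active = activation at or above a set limit, or at least 3 SD above the negative control mean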;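 note: 0% = 35 nM protein with DMSO and 100% = 750 nM protein high control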
RORg counter: counter-screen for Rev-erb alpha modulators: RORgamma DNA binding | 910 compounds, 8% hits | purified RORgamma protein-FITC-DNA binding, fluorescence polarization | shares compounds with NR1D1 modulator | IC50, µM;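 active = Compounds whose fitted half-maximal concentration for disrupting protein-DNA binding is below 10 micromolar; the record names Rev-erb in its text, so the target is in doubt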
* marks the source's active call; other numbers are inactive results. A selection: hits, their analogues and other compounds. The true share with any hit is near 1.2%.

For COc1ccc(-c2ccc3c(c2)c(Sc2ccccc2)c(-c2cc(OC)cc(OC)c2)n3C)cc1 the results were NR1D1 modulator 39.7*, PG9 Ab binder 16.9*, PG9 bind confirm 43.6*, PGV04 Ab binding 59.7*, NR1D1 mod conf 60.0* and RORg counter >40.
`C[C@@H]1OCN(C)[C@H]2C[C@H]3c4[nH]c5cccc(-c6ccc7c(c6)OCO7)c5c4CCN3C[C@@H]12` gave NR1D1 modulator 3.4.
`Cc1ccc2nc3c(cc(C(=O)NC4CCS(=O)(=O)C4)n3Cc3ccccc3)c(=O)n2c1` (stereo not given) gave PKA-R2B act 0.7, PKA-R1A activ -7.9, NR1D1 modulator 25.8*, PG9 Ab binder 22.8*, PG9 bind confirm 19.5*, PGV04 Ab binding 30.8* and NR1D1 mod conf 0.4.
Cc1nc(CS(=O)(=O)c2ccccc2)cc(Sc2ccc(Cl)cc2Cl)n1 was read as PKA-R2B act -6.0, PKA-R1A activ -4.7, NR1D1 modulator -4.1 and PG9 Ab binder -1.8.
Cc1cccc(C(=O)Nc2nc3ccc(S(C)(=O)=O)cc3s2)c1 was read as PKA-R2B act -2.9, PKA-R1A activ -1.2, NR1D1 modulator 35.8*, PG9 Ab binder 34.4*, PG9 bind confirm 14.9*, PGV04 Ab binding 37.7* and NR1D1 mod conf 21.9*.
`COC(=O)c1sc(NC(=O)c2c(OC)cccc2OC)c(C#N)c1C` gave PKA-R2B act 2.1, PKA-R1A activ 5.6, NR1D1 modulator 26.5*, PG9 Ab binder 14.2*, PG9 bind confirm 19.9*, PGV04 Ab binding 28.8* and NR1D1 mod conf 28.9*.
For COc1ccc(C(=O)Nc2nc3ccc4nc(C)sc4c3s2)cc1 the results were PKA-R2B act -5.2, PKA-R1A activ 1.4, NR1D1 modulator 34.2*, PG9 Ab binder 12.5*, PG9 bind confirm 9.8*, PGV04 Ab binding 11.7*, NR1D1 mod conf 41.7* and RORg counter >40.
O=c1c2ccccc2[nH]c(=S)n1CCc1ccccc1 was read as PKA-R2B act -2.8, PKA-R1A activ 0.2, NR1D1 modulator 5.4 and PG9 Ab binder -1.7.
For CCc1cccc(NC(=O)c2ccc(Cn3c(=O)[nH]c4ccsc4c3=O)cc2)c1 the results were PKA-R2B act -1.2, PKA-R1A activ 5.6, NR1D1 modulator 54.6*, PG9 Ab binder 24.7*, PG9 bind confirm 29.1*, PGV04 Ab binding 40.2*, NR1D1 mod conf 60.3* and RORg counter inactive.
`COc1ccc(OC)c(COC(=O)c2cc([N+](=O)[O-])ccc2N2CCOCC2)c1` gave PKA-R2B act 1.7, PKA-R1A activ 5.4, NR1D1 modulator 1.9 and PG9 Ab binder 2.1.
O=C1c2cccc3c(N4CCCCC4)ccc(c23)C(=O)N1c1ccc(O)cc1 was read as PKA-R2B act -5.2, PKA-R1A activ 5.2, NR1D1 modulator -0.1 and PG9 Ab binder -4.1.
COc1ccc(CCn2c(-c3ccccc3)nc3c(c(=O)c4ccccc4n3C)c2=O)cc1 was read as NR1D1 modulator 8.2 and PG9 Ab binder 1.2.
Screening Cc1ccccc1OCC(=O)Nc1ccc2c(c1)C(=O)c1ccccc1C2=O returned PKA-R2B act -1.6, PKA-R1A activ -7.1, NR1D1 modulator 272.8*, PG9 Ab binder 25.1*, PG9 bind confirm 73.0*, PGV04 Ab binding 91.4*, NR1D1 mod conf 220.8* and RORg counter 6.87*.
Screening COP(=O)(CC(=O)C(Cc1ccccc1)NC(=O)OC(C)(C)C)OC (stereo not given) returned NR1D1 modulator -0.6.
For COc1ccc(C(=O)OCCN2CCN(C3CN(Cc4cn(Cc5ccccc5C(F)(F)F)nn4)S(=O)(=O)C3)CC2)cc1OC (stereo not given) the results were NR1D1 modulator 3.6.
Screening Cc1cccc(NC(=O)CSc2nc(C)c(CC(=O)c3ccc(Br)cc3)c(C)c2C#N)c1C returned PKA-R2B act -10.2, PKA-R1A activ 5.9, NR1D1 modulator 81.8*, PG9 Ab binder 9.2*, PG9 bind confirm 21.1*, PGV04 Ab binding 30.0* and NR1D1 mod conf 30.6*.
Screening O=c1c2ccccc2nc2sc(Nc3ccc(F)cc3)nn12 returned PKA-R2B act -0.3, PKA-R1A activ -2.1, NR1D1 modulator 100.2*, PG9 Ab binder 12.4*, PG9 bind confirm 23.5*, PGV04 Ab binding 24.1*, NR1D1 mod conf 91.7* and RORg counter >40.
For O=C(CCCCCn1c(=S)[nH]c2ccc(N3CCOCC3)cc2c1=O)NCc1ccc(Cl)cc1 the results were PKA-R2B act -2.0, PKA-R1A activ 5.5, NR1D1 modulator 18.0*, PG9 Ab binder 20.6*, PG9 bind confirm 16.0*, PGV04 Ab binding 24.7* and NR1D1 mod conf 1.5.
For Cc1nc(SCC(=O)Nc2ccc(F)cc2)c(C#N)c(C)c1CC(=O)c1ccc(Br)cc1 the results were PKA-R2B act 5.6, PKA-R1A activ 2.5, NR1D1 modulator 70.4*, PG9 Ab binder 8.7*, PG9 bind confirm 25.6*, PGV04 Ab binding 34.7* and NR1D1 mod conf 15.5.
Screening C=C1CCC2C(C)(C)CCC[C@]2(C)[C@H]1CC1=C(O)C(=O)C(CO)=CC1=O (stereo not given in full) returned NR1D1 modulator -8.7.
For Cc1cccc2cc(COC(=O)COc3ccccc3)c(=O)[nH]c12 the results were PKA-R2B act 2.8, PKA-R1A activ -1.3, NR1D1 modulator 30.9*, PG9 Ab binder 26.2*, PG9 bind confirm 30.8*, PGV04 Ab binding 41.3* and NR1D1 mod conf 21.1*.
`c1coc(-c2nnc3n2N=C(c2ccc4c(c2)OCO4)CS3)c1` gave NR1D1 modulator -3.5.
For CCCN(C)C[C@H]1Oc2ncc(Br)cc2C(=O)N([C@@H](C)CO)C[C@@H]1C the results were PKA-R2B act -3.6, PKA-R1A activ 2.4, NR1D1 modulator 0.7 and PG9 Ab binder -0.9.
CS(=O)(=O)c1ccc2nc(NC(=O)Nc3ccc(Cl)c(Cl)c3)sc2c1 was read as PKA-R2B act -1.4, PKA-R1A activ 6.2, NR1D1 modulator 7.7 and PG9 Ab binder -1.3.
`COC(=O)C1CCN(C(=O)C2CC(=O)N(c3ccc(OC)cc3)C2c2ccc(OC)cc2)CC1` (stereo not given) gave NR1D1 modulator -6.3.
Screening CCCN1CCS(=O)(=O)N(Cc2cn(CC(=O)OCC)nn2)C(C(=O)OC)C1 (stereo not given) returned NR1D1 modulator -5.4.
`Fc1cccc2sc(Nc3nc4c(F)cccc4s3)nc12` gave PKA-R2B act 2.6, PKA-R1A activ 6.2, NR1D1 modulator 67.7*, PG9 Ab binder 22.8*, PG9 bind confirm 23.6*, PGV04 Ab binding 37.6*, NR1D1 mod conf 58.0* and RORg counter >40.
Cc1nc2ccc(NC(=O)c3cc(Cl)ccc3F)cc2c(=O)[nH]1 was read as NR1D1 modulator 1.4.
Screening COCC#Cc1ccc(CC[C@H]2O[C@H]3CC[C@@H](CO)O[C@H]3C[C@H]2n2cc(C(C)(C)O)nn2)cc1 returned NR1D1 modulator -0.3.

Screening data as filed in PubChem BioAssay.
